From PubChem BioAssay (NCATS)
Inconclusive results are not listed. Calls of active or inactive are those of the source. Calls follow the shape of the full dose curve.

biological target: Peroxisome proliferator-activated receptor delta (Homo sapiens) (UniProt Q03181); experiment: qHTS assay for small molecule agonists of peroxisome proliferator-activated receptor delta signaling (AID 588534); conditions: HEK293T PPARdelta-UAS-bla, beta-lactamase ratio, 18 h; series mostly up to 76.7 µM
Method in brief: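 Reporter cells were plated and held 5 hrs at 37 C before compounds were added. After 18 hrs at 37 C, CCF4 dye was loaded for 2 hrs at RT and fluorescence measured.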

Chain of Peroxisome proliferator-activated receptor delta (Homo sapiens) (Q03181 whole entry, looked up): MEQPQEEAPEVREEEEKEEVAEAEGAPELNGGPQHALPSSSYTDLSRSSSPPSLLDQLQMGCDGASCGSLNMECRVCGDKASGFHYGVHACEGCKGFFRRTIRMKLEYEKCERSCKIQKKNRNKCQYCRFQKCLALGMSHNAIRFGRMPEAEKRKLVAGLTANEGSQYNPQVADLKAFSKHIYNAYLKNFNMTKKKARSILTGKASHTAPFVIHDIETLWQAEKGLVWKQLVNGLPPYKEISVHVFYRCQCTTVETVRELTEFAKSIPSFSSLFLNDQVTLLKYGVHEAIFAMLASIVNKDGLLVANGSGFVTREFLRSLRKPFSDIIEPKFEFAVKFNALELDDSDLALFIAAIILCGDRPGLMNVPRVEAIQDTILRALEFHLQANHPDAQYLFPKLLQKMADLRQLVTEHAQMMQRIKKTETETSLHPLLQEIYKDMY

SMILES | outcome
C[C@@H]1O[C@@H](O[C@@H]2[C@@H](O)[C@H](OCCc3ccc(O)c(O)c3)O[C@H](CO[C@@H]3O[C@H](CO)[C@@H](O)[C@H](O)[C@H]3O)[C@H]2OC(=O)/C=C/c2ccc(O)c(O)c2)[C@H](O)[C@H](O)[C@H]1O | inactive
OC(CCl)CCl | inactive
O=C(/C=C/c1ccc(O)c(O)c1)OC1C[C@](O)(C(=O)O)C[C@@H](O)[C@H]1O (stereo partly specified) | inactive
O=C(O)CN(CCCN(CC(=O)O)CC(=O)O)CC(=O)O | inactive
Clc1nc2ccccc2nc1Cl | inactive
CC1(C)C(=O)NC(=O)N1CO | inactive
